In PubChem BioAssay (NCI):
About 83,000 compounds went through this panel and 20% of them were active in at least one assay; those are over-represented in the sample as a whole.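 For each line, cells grew in 96-well plates with the test compound present at a single concentration for 48 hours.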 Values without a mark were called inactive. Calls of active or inactive are those of the source. Rule for the calls: active = growth percent below 10; inactive = the rest.

Tests used:
Experiment in all cases: NCI-60 one-dose screen, 48 h (100 = growth as untreated, 0 = no growth, -100 = all killed)
Details in all cases: 10 µM unless noted
SR leukemia = test system: SR leukemia
OVCAR-8 ovarian = test system: OVCAR-8 ovarian
OVCAR-5 ovarian = test system: OVCAR-5 ovarian
OVCAR-4 ovarian = test system: OVCAR-4 ovarian
SK-OV-3 ovarian = test system: SK-OV-3 ovarian
IGROV1 ovarian = test system: IGROV1 ovarian
OVCAR-3 ovarian = test system: OVCAR-3 ovarian
HS 578T breast = test system: HS 578T breast
NCI/ADR-RES ovarian = test system: NCI/ADR-RES ovarian

Row | SMILES | growth (SR leukemia) | growth (OVCAR-8 ovarian) | growth (OVCAR-5 ovarian) | growth (OVCAR-4 ovarian) | growth (SK-OV-3 ovarian) | growth (IGROV1 ovarian) | growth (OVCAR-3 ovarian) | growth (HS 578T breast) | growth (NCI/ADR-RES ovarian)
1 | COc1ccc(C2NC(=O)C(C#N)c3c2sc2c(F)cccc32)c(OC)c1 (stereo unspecified) | 13.9% | 62.3% | 98.9% | 53.7% | 50.8% | 52.7% | 13.8% | 21.4% | 16.7%
2 | CCOC(=O)C1=C(N)Oc2c(sc3c(C)cccc23)C1c1ccc(Cl)cc1 (stereo unspecified) | 17.5% | 36.8% | 41.6% | 56.6% | 54.7% | 22.6% | 0.78% (active) | 18.9% | 24.6%
3 | Cc1cccc2c3c(sc12)C(c1ccc(Cl)cc1)C(C#N)=C(/N=C/c1ccc(Cl)cc1)O3 (stereo unspecified) | 24.1% | 25% | 24.6% | 52.9% | 59% | 21.9% | -2.5% (active) | 14.3% | 9.29% (active)
4 | COc1ccc(OC)c(/C=C2\Oc3cc(OCCN4CCC(Cc5ccccc5)CC4)ccc3C2=O)c1 | 2.46% (active) | 78% | 92.1% | 93.8% | 93.3% | 76.2% | 89.8% | 82.2% | 80.2%
5 | CNC(C)[C@H]1CCC2C3CCC4C[C@@H](N(C)C(=O)c5ccccc5)CC[C@]4(C)C3CC[C@@]21C (stereo partly specified) | 34.5% | 47.5% | 81.6% | -5.3% (active) | 67% | 22.8% | 9.46% (active) | 38.7% | 42.4%
6 | CC1CN(C2CCCCC2)C(=S)N(c2ccccc2)C1=O (stereo unspecified) | 98.7% | 118% | 104% | 97.2% | 116% | 105% | 112% | 109% | 102%
7 | COc1ccc2nc(NC(=O)c3cccnc3Nc3ccc(S(N)(=O)=O)cc3)sc2c1 | 59.6% | 97.1% | 102% | 81.7% | 116% | 134% | 98.9% | 96.7% | 104%
8 | O=c1c2cccc(Cl)c2sc2c(NCCCNCCO)nc3ccccc3c12 | -51.2% (active) | 27% | 62.5% | 11.1% | 53.2% | 15.3% | -7.4% (active) | 20.3% | 38.4%
9 | Cc1ccc(-c2nc(N3CCN(C(=O)c4ccc(OC(F)(F)F)cc4)CC3)c3ccccc3n2)cc1 | 78.5% | 90.3% | 97.8% | 106% | 99.3% | 85.6% | 93.9% | 79.1% | 84.4%
10 | Cc1ccc2sc3c(NCCN)nc4ccccc4c3c(=O)c2c1 | -13.4% (active) | 80.1% | 97% | 67% | 88.4% | 72.4% | 63% | 85% | 80.5%
11 | COc1ccc(C2C(N)=NNC2c2cccc(O)c2)cc1 (stereo unspecified) | 81.2% | 93.8% | 107% | 108% | 98.9% | 90.6% | 106% | 110% | 99.1%
12 | CCOC(=O)c1cnn2c3ccccc3n(S(=O)(=O)c3ccc(OC)cc3)c12 | 14% | 27.5% | 42.5% | 71.4% | 48.2% | 28.6% | 0.973% (active) | 37.3% | 0.145% (active)
13 | CCOC(=O)c1cn2ncnc(Oc3ccc(NC(=O)NCCN4CCN(C)CC4)c(Cl)c3)c2c1C | -13.9% (active) | 64.7% | 97.1% | 72.3% | 95.2% | 73.3% | 76.2% | 74.3% | 90.8%
14 | CCc1cccc2c1S/C(=C/c1ccc(Cl)cc1)C2=O | 79% | 101% | 100% | 93.5% | 85.7% | 65.6% | 104% | 88% | 101%
